Inconclusive results are not listed. The source made the active and inactive calls. Calls come from the whole dose curve; as a rule, active = well fitted inhibition curve with a large enough effect; inconclusive = small, poorly fitted or top-dose-only effect; inactive = no such curve, though single readings can be large or run the other way.
experiment: qHTS for Inhibitos of Bacillus subtilis Sfp phosphopantetheinyl transferase (PPTase): Chemistry Optimization Followup in B. Subtilis 168; details: B. subtilis 168 growth, BacTiter-Glo luminescence, 5 h; series mostly up to 114 µM
Description: Phosphopantetheinyl transfer is a process essential to cellular viability and maintenance. Cell-permeable and stable compounds acting as PPTase inhibitors are anticipated to be antimicrobial agents in organisms with complimenting genotypes. […] This experiment evaluated a series of test compounds for antimicrobial activity with B. subtilis 168 (genotype: acpS+ and sfp-), a strain that contains a frameshift mutation in the sfp locus and thus requires a functional AcpS gene product for viability. [Mootz HD, 2001] This strain is expected to be sensitized to cell-permeable AcpS inhibitors, and insensitive to Sfp inhibitors. NIH Chemical Genomics Center [NCGC] NIH Molecular Libraries Probe Centers Network [MLPCN] MLPCN Grant: MH083266-01 Assay Submitter (PI): Michael Burkart, University of California, San Diego
Innoculum preparation. Bacillus subtilis 168 is maintained on lysogeny broth (LB) solidified by the addition of 1.5% w/v agar. Single colonies were used to LB medium (2 mL) and shaken overnight at 30 masculineC. In the morning, this culture (100 ul) was used to seed a fresh LB medium (10 mL) and was shaken at 30 masculineC until the culture OD600 reached 0.5. This culture was diluted 1:100 in fresh LB medium to provide the inoculum below. Bacterial susceptibility. LB medium (2 uL) is dispensed into wells of a sterile white 1536-well plate. Test compounds (23 nL) prepared as serial dilutions in DMSO are added to the plate by pintool transfer. Innoculum (2 uL) is added, the plates are covered with a vented Kalypsys assay lid and incubated at 30 masculineC. After 5 h, Bac-Titer Glo (4 uL; Promega Corp, Madison, WI) is added to the plates. They are incubated 10 minutes at room temperature and then the luminescence detected in a ViewLux multimodal plate reader.

SMILES | Potency
Cc1cccc(NC(=S)N2CCN(c3cccc(C(F)(F)F)c3)CC2)c1 | inactive
COc1cccc(NC(=S)N2CCN(c3cc(C(F)(F)F)cc(C(F)(F)F)c3)CC2)n1 | inactive
COC(=O)c1ccnc(NC(=S)N2CCN(c3cccc(C(F)(F)F)c3)CC2)c1 | 41.8 µM (active)
Cc1ccnc(NC(=S)N2CCN(c3cccc(C(F)(F)F)n3)CC2)c1 | 16.7 µM (active)
Cc1ccnc(NC(=S)N2CCN(c3cccc(N(C)C)c3)CC2)c1 | 59.1 µM (active)
Cc1ccnc(NC(=S)N2CCc3ccccc3C2)c1 | 59.1 µM (active)
COc1ccnc(NC(=S)N2CCN(c3ncc(C(F)(F)F)cc3Cl)CC2)c1 | 14.8 µM (active)
Cc1cc(C)nc(NC(=S)N2CCN(c3ccc(Cl)cc3C(F)(F)F)CC2)c1 | 9.37 µM (active)
Cc1ccnc(NC(=S)NC2CN(c3cccc(C(F)(F)F)c3)C2)c1 | 46.9 µM (active)
Cc1ccnc(NC(=S)N2CCCN(c3cccc(C(F)(F)F)c3)CC2)c1 | 16.7 µM (active)
Cc1cc(C)nc(NC(=S)N2CCN(c3cncs3)CC2)c1 | 46.9 µM (active)
FC(F)(F)c1cc(N2CCN(C(=S)Nc3cc(Cl)ccn3)CC2)cc(C(F)(F)F)c1 | 37.3 µM (active)
COc1ccnc(NC(=S)N2CCN(c3cccc(Cl)c3Cl)CC2)c1 | 9.37 µM (active)
OCc1ccnc(NC(=S)N2CCN(c3cccc(C(F)(F)F)c3)CC2)c1 | 46.9 µM (active)
Cc1ccnc(NC(=S)N2CC3CN(c4cccc(C(F)(F)F)c4)CC3C2)c1 (centres undefined) | 11.8 µM (active)
S=C(Nc1cc(Cl)ccn1)N1CCN(c2ccc(Cl)cc2Cl)CC1 | 9.37 µM (active)
COc1cccc(NC(=S)N2CCN(c3ccccc3C(F)(F)F)CC2)n1 | 26.4 µM (active)
Cc1ccnc(NC(=S)N2CCN(c3ccc(Cl)cc3Cl)CC2)c1 | 16.7 µM (active)
COc1cccc(NC(=S)N2CCN(c3ccc(Cl)c(Cl)c3)CC2)n1 | inactive
COc1cccc(NC(=S)N2CCN(c3cc(Cl)cc(Cl)c3)CC2)n1 | inactive
Cc1cc(C)nc(NC(=S)N2CCN(c3ccc(Cl)c(Cl)c3Cl)CC2)c1 | 9.37 µM (active)
Cc1cc(C)nc(NC(=S)N2CCN(c3ccc4nncn4c3)CC2)c1 | inactive
Cc1ccnc(NC(=S)Nc2cccc(C(F)(F)F)c2)c1 | 16.7 µM (active)
Cc1cc(C)nc(NC(=S)N2CCN(c3nsc4ccccc34)CC2)c1 | 52.7 µM (active)
